# Source: the supplement of paper PMC9262897, “Low-cost anti-mycobacterial drug discovery using engineered E. coli” (Nature Communications, 2022)
# Where a name gives a salt, the structure may show the parent alone. ± gives the standard deviation of the averaged measurements.
# Columns and labels:
# Experiment in all cases: growth (OD600 after 10 h); higher = more growth (less inhibition)
# [1] = system: E. coli TESEC Alr+ wild-type control; conditions: compound 0.1 mM; raw OD600 reference: median of DMSO wells 0.241, cell-free background 0.041
# Protocol: (§1)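 TESEC Mtb Alr E. coli, or the Alr+ wild-type control, in 384-well plates with Prestwick library compounds at 0.1 mM and 1% DMSO, across arabinose induction levels of 1E3 to 1E7 nM. Growth is read as OD600 after 10 h at 37 °C in triplicate biological replicates.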
# E. coli TESEC Mtb Alr [2] = conditions: compound 0.1 mM
# Protocol: as §1
# E. coli TESEC Mtb Asd = conditions: compound 0.1 mM
# Protocol: (§2)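 TESEC E. coli strains in which the native enzyme is deleted and replaced by arabinose-inducible Mtb Asd, DapB, CysH or TrpD, each grown in its selective medium. Strains were screened against the Prestwick library at 0.1 mM and 1% DMSO in 384-well format at low and high arabinose induction. Growth is read as OD600 after 10 h in triplicate.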
# E. coli TESEC Mtb DapB = conditions: compound 0.1 mM
# Protocol: as §2
# E. coli TESEC Mtb Alr [3] = conditions: compound 0.1 mM; remark: listed apart in the source
# Protocol: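 TESEC Mtb Alr E. coli (ΔaraC ΔtolC ΔentC Δalr ΔdadX, arabinose-inducible Mtb Alr) or the Alr+ wild-type control strain, grown in defined M9-fructose medium without D-alanine in 96-well plates with Prestwick library compounds at 0.1 mM and 1% DMSO. Low Alr induction is 0.1 µM arabinose and high induction is 10 mM arabinose.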
# [4] = arabinose 1000 nM, raw OD600 reference: median of DMSO wells 0.294, cell-free background 0.041
# [5] = arabinose 10000 nM, raw OD600 reference: median of DMSO wells 0.264, cell-free background 0.041
# [6] = arabinose 100000 nM, raw OD600 reference: median of DMSO wells 0.201, cell-free background 0.041
# [7] = arabinose 1000000 nM, raw OD600 reference: median of DMSO wells 0.193, cell-free background 0.041
# [8] = arabinose 10000000 nM, raw OD600 reference: median of DMSO wells 0.146, cell-free background 0.041
# [9] = arabinose induction (level): High, raw OD600 reference: median of DMSO wells 0.331, cell-free background 0.041
# [10] = arabinose induction (level): Low, raw OD600 reference: median of DMSO wells 0.417, cell-free background 0.041
# [11] = arabinose induction (level): High, raw OD600 reference: median of DMSO wells […], cell-free background 0.041
# [12] = arabinose induction (level): Low, raw OD600 reference: median of DMSO wells 0.227, cell-free background 0.041
# [13] = arabinose 100 nM, raw OD600 reference: median of DMSO wells 0.413, cell-free background 0.052
# [14] = arabinose 10000000 nM, raw OD600 reference: median of DMSO wells […], cell-free background 0.052
SMILES,growth [1],growth (E. coli TESEC Mtb Alr [2]; [4]),growth (E. coli TESEC Mtb Alr [2]; [5]),growth (E. coli TESEC Mtb Alr [2]; [6]),growth (E. coli TESEC Mtb Alr [2]; [7]),growth (E. coli TESEC Mtb Alr [2]; [8]),growth (E. coli TESEC Mtb Asd; [9]),growth (E. coli TESEC Mtb Asd; [10]),growth (E. coli TESEC Mtb DapB; [11]),growth (E. coli TESEC Mtb DapB; [12]),growth (E. coli TESEC Mtb Alr [3]; [13]),growth (E. coli TESEC Mtb Alr [3]; [14])
Cn1ccnc1S [Methimazole],0.257 ± 0.0088,0.32 ± 0.018,0.275 ± 0.0076,0.195 ± 0.011,0.191 ± 0.0034,0.16 ± 0.0067,0.484 ± 0.0095,0.417 ± 0.096,0.2 ± 0.0098,0.262 ± 0.04,0.405 ± 0.014,0.323 ± 0.009
CN(C)CCC=C1c2ccccc2CCc2ccccc21 [Amitryptiline hydrochloride],0.1735 ± 0.0011,0.218 ± 0.0042,0.247 ± 0.0093,0.195 ± 0.012,0.08457 ± 0.00076,0.152 ± 0.0021,0.146 ± 0.0079,0.273 ± 0.011,0.195 ± 0.019,0.232 ± 0.047,0.403 ± 0.015,0.182 ± 0.031
Cc1cccc(N(C)C(=S)Oc2ccc3ccccc3c2)c1 [Tolnaftate],0.255 ± 0.019,0.272 ± 0.02,0.268 ± 0.012,0.165 ± 0.016,0.11 ± 0.011,0.163 ± 0.0066,0.281 ± 0.07,0.246 ± 0.047,0.174 ± 0.012,0.243 ± 0.029,0.384 ± 0.015,0.264 ± 0.064
O=c1[nH]c(=O)n([C@H]2C[C@H](O)[C@@H](CO)O2)cc1C(F)(F)F [Trifluridine],0.194 ± 0.02,0.213 ± 0.049,0.0994 ± 0.0099,0.121 ± 0.0045,0.082 ± 0.0069,0.135 ± 0.0027,0.13 ± 0.0033,0.203 ± 0.0098,0.164 ± 0.006,0.174 ± 0.0024,0.077 ± 0.0037,0.129 ± 0.023
O=C(O)CCCC[C@@H]1SC[C@@H]2NC(=O)N[C@@H]21 [Biotin],0.257 ± 0.0089,0.309 ± 0.0092,0.265 ± 0.016,0.217 ± 0.028,0.206 ± 0.018,0.145 ± 0.0046,0.347 ± 0.05,0.418 ± 0.045,0.18 ± 0.0081,0.208 ± 0.022,0.408 ± 0.0076,0.354 ± 0.014
C[C@H](CCC(=O)O)[C@H]1CC[C@H]2[C@@H]3C(=O)C[C@@H]4CC(=O)CC[C@]4(C)[C@H]3CC(=O)[C@]12C [Dehydrocholic acid],0.252 ± 0.0042,0.252 ± 0.062,0.25 ± 0.012,0.186 ± 0.022,0.183 ± 0.0057,0.138 ± 0.0079,0.329 ± 0.068,0.33 ± 0.07,0.196 ± 0.0059,0.236 ± 0.04,0.406 ± 0.0045,0.3 ± 0.0058
NCCCC[C@H](N[C@@H](CCc1ccccc1)C(=O)O)C(=O)N1CCC[C@H]1C(=O)O [Lisinopril],0.257 ± 0.0039,0.304 ± 0.0053,0.251 ± 0.0067,0.213 ± 0.0063,0.177 ± 0.0033,0.159 ± 0.0064,0.35 ± 0.051,0.4 ± 0.031,0.212 ± 0.0046,0.316 ± 0.057,0.41 ± 0.015,0.343 ± 0.0091
OCCN1CCN(CCCN2c3ccccc3Sc3ccc(C(F)(F)F)cc32)CC1 [Fluphenazine dihydrochloride],0.0421 ± 0.0038,0.041 ± 0.0026,0.0391,0.03987 ± 0.00021,0.03867 ± 0.00012,0.0405 ± 0.00052,0.0496 ± 0.00091,0.0515 ± 0.0021,0.0483 ± 0.00055,0.15 ± 0.1,0.286 ± 0.21,0.0529 ± 0.00081
NCC[C@H](O)C(=O)N[C@@H]1C[C@H](N)[C@@H](O[C@H]2O[C@H](CN)[C@@H](O)[C@H](O)[C@H]2O)[C@H](O)[C@H]1O[C@H]1O[C@H](CO)[C@@H](O)[C@H](N)[C@H]1O [Amikacin hydrate],0.04273 ± 0.00012,0.0418 ± 0.00079,0.039 ± 0.0001,0.0425 ± 0.0009,0.03943 ± 0.00021,0.0506 ± 0.00051,0.0495 ± 0.0018,0.0485 ± 0.0012,0.0548 ± 0.0017,0.0518 ± 0.0032,0.0563 ± 0.0034,0.0532 ± 0.0009
CC(C)(O)c1ccccc1CC[C@@H](SCC1(CC(=O)O)CC1)c1cccc(/C=C/c2ccc3ccc(Cl)cc3n2)c1 [Montelukast],0.24 ± 0.013,0.281 ± 0.0035,0.317 ± 0.012,0.31 ± 0.019,0.206 ± 0.0075,0.261 ± 0.012,0.219 ± 0.028,0.347 ± 0.065,0.183 ± 0.025,0.253 ± 0.023,0.479 ± 0.027,0.376 ± 0.026
CC(=O)O[C@H]1C[C@@]2(C)[C@@H](C[C@@H](O)[C@H]3[C@@]4(C)CC[C@@H](O)[C@@H](C)[C@@H]4CC[C@@]32C)/C1=C(\CCC=C(C)C)C(=O)O [Fusidic acid sodium salt],0.04197 ± 0.0004,0.0422 ± 0.00097,0.0411 ± 0.001,0.0429 ± 0.0003,0.0403 ± 0.00017,0.04237 ± 0.00032,0.0498 ± 0.0038,0.0478 ± 0.0026,0.0536 ± 0.0022,0.052 ± 0.0007,0.11 ± 0.0058,0.0515 ± 0.00085
CC(=O)CCCCn1c(=O)c2c(ncn2C)n(C)c1=O [Pentoxifylline],0.2306 ± 0.0011,0.276 ± 0.0075,0.2728 ± 0.0025,0.203 ± 0.013,0.187 ± 0.0042,0.134 ± 0.0031,0.297 ± 0.079,0.387 ± 0.029,0.2 ± 0.024,0.207 ± 0.019,0.431 ± 0.0088,0.363 ± 0.006
COc1cc(N)c(Cl)cc1C(=O)NC1CCN(CCCOc2ccc(F)cc2)CC1OC (stereo not drawn) [Cisapride],0.2147 ± 0.0012,0.2892 ± 0.0012,0.2613 ± 0.0016,0.201 ± 0.03,0.155 ± 0.0047,0.148 ± 0.0037,0.222 ± 0.017,0.357 ± 0.041,0.171 ± 0.003,0.186 ± 0.0052,0.41 ± 0.011,0.458 ± 0.038
CC(=O)c1ccc2c(c1)N(CCCN(C)C)c1ccccc1S2 [Acetopromazine maleate salt],0.183 ± 0.0048,0.228 ± 0.0028,0.263 ± 0.016,0.208 ± 0.023,0.123 ± 0.0016,0.152 ± 0.0028,0.214 ± 0.025,0.301 ± 0.033,0.188 ± 0.012,0.217 ± 0.021,0.399 ± 0.011,0.322 ± 0.015
